S1P4 ag: S1P4 receptor agonists, primary screen, cell-based; 220,000 tested, 0.35% active; activation, % at 4.98 µM; Sphingosine 1-phosphate receptor 4 (Homo sapiens), O95977; S1P4-expressing cell line, agonist reporter assay; in the data active = activation above about 11%
Target sequence (O95977 whole entry, looked up): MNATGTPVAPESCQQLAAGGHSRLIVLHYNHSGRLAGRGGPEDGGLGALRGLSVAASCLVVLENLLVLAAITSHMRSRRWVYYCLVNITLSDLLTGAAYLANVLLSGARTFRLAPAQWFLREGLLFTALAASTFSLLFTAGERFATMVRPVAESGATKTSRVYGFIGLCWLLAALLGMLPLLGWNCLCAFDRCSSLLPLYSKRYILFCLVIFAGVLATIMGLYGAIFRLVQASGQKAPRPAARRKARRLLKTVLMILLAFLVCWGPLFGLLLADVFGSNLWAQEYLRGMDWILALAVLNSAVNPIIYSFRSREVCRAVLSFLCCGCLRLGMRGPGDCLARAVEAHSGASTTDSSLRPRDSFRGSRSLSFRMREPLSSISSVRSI
GALR2 blocker: GALR2 antagonists in receptor-expressing cells, primary screen; Galanin receptor type 2 (Homo sapiens), O43603; antagonist mode; inhibition, % at 4 µM; 140,000 tested, 0.39% active; in the data active = inhibition above about 27%;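 also: cells stimulated with galanin 1-16 at roughly its EC80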
S1P4 antagonist: S1P4 receptor antagonists, primary screen, cell-based. Sphingosine 1-phosphate receptor 4 (Homo sapiens), O95977. S1P4-expressing cells, antagonist mode, reporter read-out. inhibition, % at 4.98 µM. 220,000 tested, 0.26% active; in the data active = inhibition above about 29%
GALR2 agonist: GALR2 receptor agonists, primary screen, cell-based; Galanin receptor type 2 (Homo sapiens), O43603; GALR2-expressing cells, agonist activation read-out; activation, % (concentration not given with the values); 140,000 tested, 0.48% active; in the data active = activation above about 5%, passing the limit was not always enough
S1P3 antag: S1P3 receptor antagonists, primary screen, cell-based. CHO S1P3 NFAT-BLA reporter, FRET fluorescence, antagonist mode. inhibition, % at 4.98 µM. 170,000 tested, 0.27% active. AID 485, 2006;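 active = inhibition above the plate cutoff, the mean inhibition of test wells on that plate plus 3 SD, cut at about 28% in these data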;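 also: cells challenged with S1P at its EC80 of 0.8 µM; blue over green emission ratio from cleaved BLA substrate after 4 h stimulation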
GALR2 agon conf: GALR2 agonists, retest of hits, confirmation, cell-based | shares compounds with GALR2 agonist | GALR2-expressing cells, agonist activation | activation, % at 5.6 µM | 460 tested, 10% active; in the data active = activation above about 8.4%
BLA activ ctr: activators of NFAT-driven beta-lactamase reporter, confirmation, counter-screen for GALR2 agonist project, CHO NFAT-bla cells, FRET readout. shares compounds with GALR2 agonist. beta-lactamase FRET activation. activation, % at 5.6 µM. 460 tested, 10% active. AID 865, 2007;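 active = activation above the screen-wide mean activation plus 3 SD, cut at about 8% in these data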
Large screens that a line does not name were inactive (follow-up assays come after a bar, where shown). This is a sample that favours compounds with a hit; in the whole collection about 1.3% have one here.

CC(C)Cc1ccc(C(C)NC(=O)c2ccc(=O)[nH]c2)cc1 (stereo not drawn)	none (no result: GALR2 blocker, GALR2 agonist)
CCCCC(=O)OCc1nc(N)nc(Nc2ccccc2C)n1	none
N#C/C(=C\c1c(N2CCCCCC2)nc2ccccn2c1=O)C(=O)NC1CCS(=O)(=O)C1 (stereo not drawn)	GALR2 agonist 8.9 | GALR2 agon conf inactive | BLA activ ctr inactive
CNc1nc(NC#N)nc(SC)n1	none (no result: GALR2 blocker, GALR2 agonist)
CCOC(=O)C1CCCN(C(=O)COc2ccc(S(=O)(=O)N(CC)c3ccccc3)cc2)C1 (stereo not drawn)	none (no result: GALR2 blocker, GALR2 agonist)
CN(C)c1ccc(/C=C(/C(=O)c2ccc(Cl)cc2Cl)n2cncn2)cc1	none
CCOC(=O)C1=C(Cc2ccc(F)cc2)C(=O)c2ccccc2C1=O	none (no result: S1P3 antag)
Cc1nn(Cc2c(Cl)cccc2Cl)c(C)c1NC(=O)c1sc2ccccc2c1Cl	GALR2 agonist 12 (no result: S1P3 antag) | GALR2 agon conf inactive | BLA activ ctr inactive
N#C/C(=C\c1c(N2CCOCC2)nc2ccccn2c1=O)C(=O)NC1CCS(=O)(=O)C1 (stereo not drawn)	none (no result: GALR2 blocker, GALR2 agonist)
CCNC(=S)N(Cc1ccc2c(c1)OCO2)C1CC(=O)N(c2ccc(OC)cc2)C1=O (stereo not drawn)	none (no result: S1P3 antag)
O=S(=O)(Nc1cc2nc3ccccc3nc2n1Cc1ccccc1)c1ccc(Cl)cc1	GALR2 agonist 14 | GALR2 agon conf inactive | BLA activ ctr inactive
COc1cccc(C(=O)COC(=O)CCC(=O)NC2CCCCC2)c1	none (no result: GALR2 blocker, GALR2 agonist)
CCOC(=O)c1[nH]c2ccc(Cl)cc2c1NC(=O)/C=C/c1ccc2c(c1)OCO2	GALR2 agonist 14 | GALR2 agon conf 8.5 | BLA activ ctr inactive
Cc1ccc(C(=O)/C=C/c2ccccc2[N+](=O)[O-])cc1	none (no result: GALR2 blocker, GALR2 agonist)
COc1ccccc1-c1cc(C(F)(F)F)nc(S(=O)(=O)CCCC(=O)NC(C)C)n1	none
CC(C)(C)NC(=O)/C(=C/c1ccco1)c1ccccc1	none (no result: S1P3 antag)
Nc1nc(-c2c(Cl)cccc2Cl)no1	none (no result: GALR2 blocker, GALR2 agonist)
CCOC(=O)/C(C#N)=C/c1ccc(OC)c(OC)c1	GALR2 agonist 16 (no result: S1P3 antag) | GALR2 agon conf inactive | BLA activ ctr inactive
Cc1ccc(NC(=O)C(=O)C2C(=O)Nc3ccccc32)cc1 (stereo not drawn)	none (no result: GALR2 blocker, GALR2 agonist)
CC1=CC2=NC(=O)/C(=C\c3cc(C)n(-c4ccc(F)cc4)c3C)C(=N)N2O1	GALR2 agonist 12 | GALR2 agon conf inactive | BLA activ ctr 11
N#Cc1cc2c(=O)n3ccccc3nc2n(CCCN2CCOCC2)c1=O	GALR2 agonist 8.6 | GALR2 agon conf inactive | BLA activ ctr 8.2
Cc1ccc(S(=O)(=O)NC(C(=O)Oc2ccc3ccc(=O)oc3c2)c2ccccc2)cc1 (stereo not drawn)	none
O=C(Cc1sc(-c2ccccc2Cl)nc1-c1ccccc1)Nc1ccccc1	GALR2 agonist 26 (no result: S1P3 antag) | GALR2 agon conf inactive | BLA activ ctr inactive
O=C(NCc1ccco1)/C(=C\c1cccs1)NC(=O)c1ccccc1	none (no result: GALR2 blocker, GALR2 agonist)
CCN1C(=O)CS/C1=N\S(=O)(=O)c1ccc(C)cc1	none (no result: GALR2 blocker, GALR2 agonist)
Cc1cc(/C=N/n2cnnc2)c(C)n1-c1ccc(Cl)cc1Cl	none
COc1ccc(N2C(=O)CC(Sc3nc4c(cc3C#N)CCC4)C2=O)cc1 (stereo not drawn)	none (no result: GALR2 blocker, GALR2 agonist)
Cc1ccccc1C(=O)Nc1nncs1	GALR2 agonist 26 (no result: S1P3 antag) | GALR2 agon conf inactive | BLA activ ctr inactive
Cc1occc1-c1nnc(SCC(=O)Nc2nc(-c3ccccc3)cs2)o1	GALR2 agonist 19 (no result: S1P3 antag) | GALR2 agon conf inactive | BLA activ ctr inactive
CN(Cc1nc(-c2ccccn2)no1)S(=O)(=O)c1ccccc1	none | GALR2 agon conf inactive | BLA activ ctr inactive
Cc1cccc(C(=O)N=c2c(C#N)cc3c(=O)n4cccc(C)c4nc3n2Cc2ccco2)c1	none (no result: S1P3 antag) | GALR2 agon conf inactive | BLA activ ctr 8.3
CC(C)(C)c1ccc(OCCC(=O)Nc2cccc(S(=O)(=O)N3CCCCC3)c2)cc1	none
CN(C)C(=O)c1ccc(-c2cc(C(F)(F)F)n(C)n2)s1	none (no result: GALR2 blocker, GALR2 agonist)
CCN(c1ccccc1)S(=O)(=O)c1ccc(Cl)c(C(=O)OCC(=O)c2[nH]c(C)c(C(C)=O)c2C)c1	none
Cc1nc(SCc2cccc(F)c2)[nH]c(=O)c1C#N	GALR2 agonist 154 | GALR2 agon conf inactive | BLA activ ctr inactive
COC(=O)Cn1c(=NC(=O)c2sc3ccccc3c2Cl)sc2cc(S(N)(=O)=O)ccc21	none
CC(=O)NC1=C(N(C)C2CCS(=O)(=O)C2)C(=O)c2ccccc2C1=O (stereo not drawn)	GALR2 agonist 36 | GALR2 agon conf inactive | BLA activ ctr inactive
Cc1cc(/C=C2/C(=N)N3C(=NC2=O)SN=C3S(C)(=O)=O)c(C)n1-c1ccc(F)cc1	none (no result: GALR2 blocker, GALR2 agonist)
CCN(CC)S(=O)(=O)c1ccc(C)c(NC(=O)COc2ccc(Cl)cc2Br)c1	GALR2 agonist 10 | GALR2 agon conf inactive | BLA activ ctr inactive
CCNC(=S)N(Cc1ccc2c(c1)OCO2)C1CC(=O)N(c2ccc(F)cc2)C1=O (stereo not drawn)	none (no result: S1P3 antag) | GALR2 agon conf inactive | BLA activ ctr inactive
CCN(CC)c1ccc2cc(-c3nc4ccccc4n3C)c(=O)oc2c1	GALR2 blocker 43 | GALR2 agon conf inactive | BLA activ ctr inactive
CN(C(=O)Nc1ccccc1)C1CCS(=O)(=O)C1 (stereo not drawn)	none (no result: S1P3 antag)
O=C(Cn1cc(Cl)ccc1=O)c1ccc(Cl)cc1	none
COC(=O)Cn1c(=NC(=O)c2nc3ccccc3s2)sc2cc(S(C)(=O)=O)ccc21	GALR2 agonist 39 | GALR2 agon conf inactive | BLA activ ctr inactive
Cc1cc(C(=O)CN2C(=O)c3cccc(N)c3C2=O)c(C)n1Cc1cccs1	none (no result: S1P3 antag) | GALR2 agon conf inactive | BLA activ ctr inactive
CC(=O)Nc1c(S(=O)(=O)c2ccccc2)c2nc3ccccc3nc2n1Cc1ccccc1	none (no result: S1P3 antag) | GALR2 agon conf inactive | BLA activ ctr inactive
CC(=O)Nc1ccc(Sc2ncccc2C(=O)Nc2ccc(OC(F)(F)F)cc2)cn1	GALR2 agonist 22 (no result: S1P3 antag) | GALR2 agon conf 16 | BLA activ ctr 43
CSc1nnc2c3cc(C)ccc3n(Cc3ccccc3)c2n1	GALR2 agonist 10 | GALR2 agon conf inactive | BLA activ ctr inactive
COC(=O)C1=CN(CC2CCCO2)C=C(C(=O)OC)C1c1ccccc1C(F)(F)F (stereo not drawn)	GALR2 agonist 12 (no result: S1P3 antag) | GALR2 agon conf inactive | BLA activ ctr inactive
O=C(Cn1c2ccccc2c(=O)c2ccccc21)Nc1cccc(F)c1	GALR2 agonist 12 | GALR2 agon conf 9.1 | BLA activ ctr 14
Cc1ccc(-c2c3c(=O)n(C)c(=O)n(C)c3cn2Cc2ccccc2)cc1	GALR2 agonist 71 (no result: S1P3 antag) | GALR2 agon conf inactive | BLA activ ctr inactive

Compound activity from PubChem BioAssay.
